For 40 compounds, growth results are on record in PubChem BioAssay (NCI).

The structures appear in SMILES notation. Compounds without any hit were thinned out: in the full panel of roughly 83,000, 20% have a hit.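 96-well plates, one dose, 48 hours. Percent growth reported; active if below 10.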 The source made the active and inactive calls.

For this assay, the system named is SK-MEL-2 melanoma. Nature of the assay: NCI-60 one-dose screen, 48 h (100 = growth as untreated, 0 = no growth, -100 = all killed). The following applies: 10 µM unless noted. The method, then:
Growth inhibition of the SK-MEL-2 human tumor cell line is measured as a screen for anti-cancer activity. Cells are grown in 96 well plates and exposed to the test compound for 48 hours. Compounds are tested at a single concentration, which is 10^-5 M for most compounds. The reported endpoint is percent growth (GI% or GIPRCNT), where numbers from 0 - 100% represent growth inhibition, and numbers from -100% - 0 represent cell death. For example, a value of 40 represents 60% growth inhibition. A value of 0 means no net growth occurred over the course of the experiment. A value of -40 indicates 40% of cells at the beginning of the experiment died by the end of the experiment. A value of -100 means all cells are dead at the end of the experiment.
NCI-60 Human Tumor Cell Lines Screen was performed using the standard one-dose NCI protocol, which is described in more detail at https://dtp.cancer.gov/discovery_development/nci-60/default.htm.
Compounds with GIPRCNT values below 10 were considered active. Activity score was based on GIPRCNT using the following formula: […]
Score is 0 for GIPRCNT values of 100 or above, 50 for GIPRCNT values of 0, and 100 for GIPRCNT values of -100.
As to `N/C(=N\C(N)=N\c1nc2ccccc2s1)c1ccc(C(F)(F)F)cc1`, the growth is 108% (inactive).

Turning to `C#Cc1nc(C(=O)NCCC(=O)Nc2ccc(NC(=O)c3ccc(/C=C/C(=O)c4nccn4C)cc3)cc2)cs1`, the growth was 100% (inactive).

For `COc1cc2oc(-c3cccc(NC(=O)c4cc(N)ccc4Cl)c3)cc(=O)c2c(OC)c1OC`, the growth is 110% (inactive).

For the compound `O=C(NCCn1ccnc1)c1ccc(-c2nc3ccc4[nH]ncc4c3c3c2CCCC3)cc1`, the growth is 45.3% (inactive).

As for `Cc1ccc(C2=NN(C)C(=O)C3(CCCC3)C2)cc1`, the growth is 110% (inactive).

For the compound `C#Cc1ccc(C(=O)NCc2ccc(/C=C/C(=O)c3nccn3C)cc2)cc1`, the growth is 87% (inactive).

In the case of `CCN1CCN(Cc2ccc(C(=O)Nc3ccc(C)c(Oc4ccc(-c5[nH]nc6ncnc(N)c56)cc4)c3)cc2C(F)(F)F)CC1`, the growth was 90% (inactive).

As for `NC(=O)c1c(NC(=O)c2ccc(F)cc2F)sc2c1CCC(=O)C2`, the growth was 102% (inactive).

Regarding `CCc1cccc2c3c(sc12)C(c1ccc(Cl)cc1)C(C#N)=C(/N=C/c1ccc(Cl)cc1)O3` (stereo not given), the growth was 31% (inactive).

Turning to `Cc1ccc(NC(=O)c2ccc(CN3CCN(C)CC3)cc2)cc1Oc1ccc(-c2[nH]nc3ncnc(N)c23)cc1`, the growth was 103% (inactive).

On to `CC(=O)Nc1cccc(Nc2nc(N[C@@H](C)c3ccccc3)c3ccccc3n2)c1`, for which the growth was 38.2% (inactive).

In the case of `O=C1[C@H]2Cc3c([nH]c4ccccc34)[C@@H](c3ccc(Br)cc3)N2C(=O)CN1C1CCN(CC2CCCCC2)CC1`, the growth is 16.7% (inactive).

Regarding `Cc1nn(-c2ccccc2)c2ncnc(N/N=C/c3ccccc3O)c12`, the growth was 35.4% (inactive).

For `NS(=O)(=O)c1ccc(Nc2nc(Nc3ccccc3)nc3nnc(SCC(=O)NC4CCCCC4)n23)cc1`, the growth is 106% (inactive).

As to `COC[C@]12CCC(C)(C)C[C@H]1C1=CC[C@@H]3[C@@]4(C)CCCNC(C)(C)[C@@H]4CC[C@@]3(C)[C@]1(C)CC2`, the growth was 35.2% (inactive).

`COc1ccc(S(=O)(=O)NCCCNc2nccc(-c3[nH]c(-c4ccccc4)nc3-c3ccc(Cl)c(O)c3)n2)cc1`: the growth is 15.4% (inactive).

As for `O=C1CCCc2nc(Nc3ccc(S(=O)(=O)Nc4ccc([N+](=O)[O-])cc4)cc3)ncc21`, the growth was 111% (inactive).

`O=C(c1ccc(Cl)cc1)C1[C@H](c2ccc(Cl)cc2)[C@@H](c2ccccc2)NC12C(=O)Nc1ccccc12` (stereo not given in full): the growth was 72.5% (inactive).

Regarding `C=CCn1c(SCC(=O)Nc2ccc(C(=O)/C=C/c3ccc(Cl)cc3)cc2)nnc1-c1c[nH]c2ccccc12`, the growth was 88.7% (inactive).

As to `COc1cc2c(cc1OC)C(Sc1ccc(C)cc1)c1c(nc(N)c(C#N)c1N)O2` (stereo not given), the growth was -20% (active).

Turning to `N#Cc1cccc(CN2CCC3=C(C2)C(=O)N(Cc2ccc(Cl)cc2)C2=NCCN23)c1`, the growth is 39.5% (inactive).

As to `CCn1c(SCC(=O)Nc2cccc(C(=O)/C=C/c3cc(OC)c(OC)c(OC)c3)c2)nc2ccccc2c1=O`, the growth is 109% (inactive).

Take `CC(=O)C1=C(C)NC(NNC(N)=S)=NC1c1ccccc1` (stereo not given): the growth is 96.9% (inactive).

For the compound `C[C@H]1c2[nH]c3ccccc3c2C[C@H]2C(=O)N(CCCCCCC(=O)NO)CC(=O)N21`, the growth was 76.3% (inactive).

As to `O=C(CCn1c[n+](CC(=O)c2ccc(-c3ccccc3)cc2)c2ccccc21)Nc1cccc2cccnc12`, the growth is 65.4% (inactive).

Regarding `Cc1cc2nc(C(Cl)Cl)nc(-c3cccs3)n2n1`, the growth is 97.7% (inactive).

`CCO/C=N/C1=C(C#N)C(c2ccc(Cl)cc2)c2sc3c(CC)cccc3c2O1` (stereo not given): the growth was 38.8% (inactive).

As to `CC(=O)c1ccc(Nc2nc(SCC(C)C)nc(-c3ccc(F)cc3)c2C#N)cc1`, the growth is 109% (inactive).

Regarding `CCn1c(SCC(=O)Nc2cccc(C(=O)/C=C/c3ccc(C)cc3)c2)nc2ccccc2c1=O`, the growth was 108% (inactive).

Take `COc1cc(-c2nc(SCCC(C)C)nc(NNC(=O)c3ccncc3)c2C#N)cc(OC)c1OC`: the growth is 101% (inactive).

With `Cc1cc(C(NC(=O)CCCCCNc2cccc3c2C(=O)N(C2CCC(=O)NC2=O)C3=O)c2ccc3c(c2)OC(F)(F)O3)c(O)c2ncccc12` (stereo not given), the growth was 62.6% (inactive).

As for `Nc1cc(F)ccc1NC(=O)c1ccc(NC(=O)C/C=C/c2cccnc2)cc1`, the growth was 41.3% (inactive).

Consider `O=C1CCCC2=C1C(c1c[nH]c3ccc(Br)cc13)Cc1cc(Br)ccc1N2` (stereo not given), for which the growth was 25.3% (inactive).

As to `COc1cc2nc(Cl)nc(Nc3cccc(C4=Nc5c(N)nc(N)nc5NC(c5ccc6c(c5)OCO6)C4)c3)c2cc1OC` (stereo not given), the growth was 85.2% (inactive).

As for `CCOC(=O)C1=NNC(c2ccc(Cl)cc2)C1C(=O)N1C(=S)NC(=O)C1CC(C)C` (stereo not given), the growth was 110% (inactive).

Take `COc1ccc(-c2cc(-c3ccc(Cl)cc3)c(C#N)c(=O)n2Cc2ccc(C(=O)O)cc2)cc1`: the growth was 61.9% (inactive).

In the case of `COC(=O)C1(C)CCC[C@]2(C)[C@H]3C[C@H]4C(C(C)C)=C[C@]3(CC[C@@H]12)[C@H]1[C@@H]4[C@@H](OC(=O)c2ccco2)CC[C@@H]1OC(=O)c1ccco1` (stereo not given in full), the growth was 107% (inactive).

`Oc1cccc2ccc(-c3nnc(SCc4ccc(O)c5ncccc45)n3-c3ccccc3)nc12`: the growth was 25.5% (inactive).

For the compound `CCNC(=O)N1CCc2cc(OC)c(OCCc3ccc(OC)cc3)cc2C1c1ccc(Cl)cc1C` (stereo not given), the growth is 14.7% (inactive).

`CCN1CCN(C(=O)[C@]23CCC(C)(C)C[C@H]2C2=CC[C@@H]4[C@@]5(C)Cc6c([nH]c7ccccc67)C(C)(C)[C@@H]5CC[C@@]4(C)[C@]2(C)CC3)CC1`: the growth is 104% (inactive).
